We go through 46 molecules from PubChem BioAssay AID1851 (National Center for Advancing Translational Sciences (NCATS), 2009).

Molecules are shown by their SMILES. Among all 16,000 compounds or so, about 5,100 (32%) were called active. Not shown: some 25% with an inconclusive outcome. This is one part of the list. Values without a mark were called inactive. Calls follow the shape of the dose curve; as a rule, active = well fitted curve in the direction sought with a large enough effect; inconclusive = small, poorly fitted or top-dose-only effect, or effect the other way; inactive = no such curve, though single readings can be large or run the other way.
% is scaled to controls: 0 for no effect and ±100 for the full control effect.

Sequence of Cytochrome P450 3A4 (Homo sapiens) (P08684 whole entry, looked up): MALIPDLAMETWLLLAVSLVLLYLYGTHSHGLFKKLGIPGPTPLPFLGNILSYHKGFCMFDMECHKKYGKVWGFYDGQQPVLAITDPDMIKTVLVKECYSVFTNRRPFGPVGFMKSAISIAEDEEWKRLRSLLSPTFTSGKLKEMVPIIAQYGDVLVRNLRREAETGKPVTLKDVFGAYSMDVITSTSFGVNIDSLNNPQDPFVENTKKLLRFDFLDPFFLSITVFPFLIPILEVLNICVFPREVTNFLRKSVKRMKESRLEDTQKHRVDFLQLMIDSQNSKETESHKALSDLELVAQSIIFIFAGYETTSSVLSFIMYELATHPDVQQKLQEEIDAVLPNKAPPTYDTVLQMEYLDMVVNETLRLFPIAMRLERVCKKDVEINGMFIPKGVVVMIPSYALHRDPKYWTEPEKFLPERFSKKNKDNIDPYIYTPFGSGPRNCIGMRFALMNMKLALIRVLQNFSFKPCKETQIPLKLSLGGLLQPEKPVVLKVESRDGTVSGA

This assay addresses Cytochrome P450 3A4 (Homo sapiens) (UniProt P08684). Put plainly: Cytochrome panel assay with activity outcomes. To be noted: recombinant CYP, pro-luciferin dealkylation, luminescence, p450-cyp3a4; series mostly up to 57.1 µM; activity, negative = inhibition: at the top concentration.
As to `O=C(CNC1CCCCCC1)Nc1ccccc1N1CCCCC1`, the “activity, negative = inhibition” value was -25% [at 2.29 µM].
Turning to `O=C(NCc1ccccc1)C(c1ccc(F)cc1)N(Cc1ccco1)C(=O)c1ccccn1` (stereo unspecified), the AC50 (as a rule, the concentration giving half of the maximal activity seen) is 2.24 µM (active).
Same read-out and setting: to `COc1ccc(CNc2ncncc2-c2c(C)noc2C)c(OC)c1` belongs 1.26 µM (active).
As for `CN(C)CCNC(=O)C1CCCNC1=O` (stereo unspecified), the “activity, negative = inhibition” value was 25.9%.
As for `COc1ccc(C(=O)NCc2ccc(-c3nc4ccccc4s3)cc2)cc1`, the AC50 was 2.51 µM (active).
In the case of `COc1ccc2[nH]cc(CCNc3ncncc3-c3ccccc3Cl)c2c1`, the AC50 is 0.398 µM (active).
On to `OCCN(CO)CO`, for which the activity, negative = inhibition was -1.86% [at 11.4 µM].
The same measure, in the same setting: to `CCOC(OCC)P(=O)(O)CCCNCc1ccc(Cl)c(Cl)c1` belongs 10.5%.
Take `Cc1cc2c(cc1C)NC(c1nc3ccccc3[nH]1)C1=C(CC(C)(C)CC1=O)N2` (stereo unspecified): the half-maximal activity concentration (AC50) is 12.6 µM (active).
`N=C1[C@@H](O)[C@]2(I)c3ccccc3N3C(=N)[C@H](O)[C@@H]4c5ccccc5N1[C@@H]4[C@@H]32`: the activity, negative = inhibition was -8.09% [at 11.4 µM].
With `O=C(Nc1ccnc(-c2cccnc2)n1)c1cccc(Cl)c1Cl`, the AC50 was 4.47 µM (active).
As for `CN1CCc2c(c3ccccc3n2C)C1`, the “activity, negative = inhibition” value is -1.84%.
On the same count and under the same terms, to `CCC(C)(C)NC(=O)c1ccc2c(c1)N(CC(=O)OC)C(=O)C(C)(C)O2` belongs -14.5%.
Turning to `CCCCCCCCCCCCCCCCCCNC(=O)OC[C@@H](COP(=O)([O-])OCC[n+]1ccsc1)OC`, the “activity, negative = inhibition” value is 9.2%.
The same measure, in the same setting: to `CSc1nc(N)c2ncn([C@H]3O[C@H](COP(=O)(O)OP(=O)(O)O)[C@@H](O)[C@@H]3O)c2n1` belongs -11.3%.
Consider `CCCCCCN(CCCCCC)C(=O)Cc1c(-c2ccc(Cl)cc2)[nH]c2ccc(Cl)cc12`, for which the AC50 is 12.6 µM (active).
On to `FC(F)(F)c1cc(CN2CC3(CCNCC3)C2)cc(C(F)(F)F)c1`, for which the AC50 result was “inactive”.
Regarding `O=C(NC1CCCCC1)C(c1cccs1)N(C(=O)C(F)(F)F)c1ccccc1` (stereo unspecified), the half-maximal activity concentration (AC50) was 7.08 µM (active).
Consider `CCOC(=O)C(C)n1cnc2c(oc3ccccc32)c1=O` (stereo unspecified), for which the “activity, negative = inhibition” value is 7.52%.
Same read-out and setting: the same measure for `CC(C)NC(=O)N1CC[C@@]2(CCCN(C(=O)c3cccn3C)C2)C1`: 3.62%; for `CC(C)(C)NC(=O)CSC(=Nc1ccc(F)cc1)NC#N`: -11.3% [at 2.29 µM].
On to `Cc1ccc(Oc2nnc(-c3ccccc3)cc2C#N)cc1`, for which the “activity, negative = inhibition” value was -24.2%.
For `Cc1cc(=O)oc(C)c1C(=O)N1CCCCC1`, the “activity, negative = inhibition” value is 5.9%.
Consider `CC[N+](CC)(CC(=O)Nc1c(C)cccc1C)Cc1ccccc1`, for which the activity, negative = inhibition is -19.7% [at 25.6 µM].
For the molecule `COc1ccc(C2Nc3ccccc3C(=O)N2Cc2ccco2)cc1COc1ccc([N+](=O)[O-])cc1` (stereo unspecified), the AC50 is 4.47 µM (active).
Take `CC(=O)OC[C@@H]1O[C@@H](O/N=C2/C[C@@H](O)[C@@H](O)[C@@H]3[C@@H]4C(=O)N(C(C)(C)C)C(=O)[C@H]4CC[C@H]23)[C@H](OC(C)=O)[C@H](OC(C)=O)[C@@H]1OC(C)=O`: the “activity, negative = inhibition” value is -17.4% [at 11.4 µM].
As for `CC[N+](C)(C)c1cccc(O)c1`, the “activity, negative = inhibition” value is -3.37%.
Still for that read-out and setting: the same measure for `O=C(N/N=C/c1ccc(O)cc1)c1csc2ccccc12`: -23.9% [at 11.4 µM]; for `CCSc1nnc(NC(=O)COc2ccc3ccccc3c2)s1`: -4.8% [at 2.29 µM].
In the case of `Cc1ccc(C(=O)NNC(=O)CSc2nnc(-c3ccncc3)n2-c2ccc(C)cc2)cc1`, the AC50 is 3.16 µM (active).
On the same count and under the same terms, the same measure for `O=C(O)CCCC[C@H]1CCSS1`: “inactive”.
`CC(=O)Nc1ccc(NC(=O)C/C(C)=N/NC(=O)C(=O)N2CCCC2)cc1`: the “activity, negative = inhibition” value was -6.22%.
Same read-out and setting: to `Cc1ccc(C)c(OCCCC(C)(C)C(=O)O)c1` belongs 5.28% [at 25.6 µM].
On to `S=C(NCc1ccccn1)Nc1cccc(Cl)c1`, for which the AC50 was 10 µM (active).
On to `Cc1ccc(-c2ccc(=O)n(CC(=O)N3CCN(c4cccc(C)c4)C(C)C3)n2)cc1` (stereo unspecified), for which the concentration at half-maximal activity (AC50) was 14.1 µM (active).
Regarding `O=C(Nc1ccn(Cc2ccccc2F)n1)c1ccc(COc2cc(Cl)ccc2Cl)o1`, the AC50 was 0.891 µM (active).
For `COC(=O)Cc1c(C)nc2nc(NCc3ccccc3OC)[nH]n2c1=O`, the “activity, negative = inhibition” value is -8.91%.
In the case of `Cc1ccccc1OCC(O)Cn1c2ccccc2c2ccccc21` (stereo unspecified), the concentration at half-maximal activity (AC50) is 12.6 µM (active).
For the molecule `Cc1ccc(/C=N\Nc2nc3ccc(Cl)cc3[nH]2)o1`, the AC50 was 8.91 µM (active).
`CCOC(=O)c1sc(NC(=O)CSc2nc(C)cc(C)c2C#N)c(C#N)c1C`: the activity, negative = inhibition is -17.1% [at 2.29 µM].
Still for that read-out and setting: the same measure for `Cc1ccsc1/C=C1/SC(=O)N(CC(=O)N2CCOCC2)C1=O`: -0.702%.
Regarding `O=C1CCCC=C1[C@H](O)c1ccc([N+](=O)[O-])cc1`, the activity, negative = inhibition was -12.2% [at 11.4 µM].
The same measure, in the same setting: to `CC(=O)[C@H]([C@@H](c1ccccc1)N1CCOCC1)N1CCOCC1` belongs -29.9% [at 11.4 µM].
Turning to `COc1ccc(-n2cccc2C=O)cc1OC`, the “activity, negative = inhibition” value was -5.8%.
The same measure, in the same setting: the same measure for `O=C(O)c1ccc(Cc2ccccc2C(=O)O)cc1`: -8.32% [at 11.4 µM].
`COc1ccc(CCN2C(=O)C(Oc3ccccc3C)C2c2ccc3c(c2)OCO3)cc1OC` (stereo unspecified): the AC50 is 0.501 µM (active).
